Most compounds without a hit are left out; they make up all but 19% or so of the library.
MCF10A rereplic = A quantitative high throughput screen for small molecules that induce DNA re-replication in MCF 10a normal breast cells. MCF 10A DNA re-replication, Hoechst nuclear intensity, 48 h. Potency, µM (highest dose often 46.1 µM), for the others: at the top dose activity, positive = re-replication, hits mostly activators. 350,000 compounds, 2.9% hits; also: potency is read from the fitted curve at half-maximal effect; % of control where 0% means no effect; nearly all actives have a fitted effect of over 50% in size
Chronic BCR inh = qHTS Assay to Find Inhibitors of Chronic Active B-Cell Receptor Signaling. 340,000 compounds, 0.05% hits. ABC-DLBCL IkBa-CBG/CBR reporter, luminescence ratio, 4 h. AID 493014, 2011. Potency, µM (top dose mostly 46.1 µM), for the others: at the top dose activity change, negative = inhibition, actives largely listed as inhibitors; active = well fitted inhibition curve with a large enough effect in the signal ratio, with a control signal flat, not every such curve was filed as active; inconclusive = small, poorly fitted or top-dose-only effect, or effect the other way, or a change in a side signal; the % refers to the signal ratio;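 also: potency is read from the fitted curve at half-maximal effect; plate controls were basal doxycycline-induced cells for no effect and cells given 10 µM MG132 for full effect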
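TMD8 ABC-DLBCL cells carrying doxycycline-inducible green luciferase fused to IkappaBalpha plus unfused red luciferase were exposed to compounds (up to 46 uM) for 4 hrs at 37C. Activity came from the overlap-corrected green/red luminescence ratio.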
DT40 TDP1 CPT = qHTS for Inhibitors of human tyrosyl-DNA phosphodiesterase 1 (TDP1): qHTS in cells in presence of CPT | 420,000 compounds, 12% hits | Potency, µM (highest dose often 46.2 µM), without a hit: at the highest dose activity change, negative = growth inhibition, hits mostly inhibitors | chicken DT40 Tdp1-/-;hTDP1 cells + 20 nM CPT, ATP luminescence, 48 h; also: potency is read from the fitted curve at half-maximal effect; % is scaled to controls: 0 for no effect and ±100 for the full control effect; nearly all actives have a fitted effect of over 55% in size
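Chicken DT40 Tdp1-/- cells stably complemented with human TDP1 were seeded at 400 cells/well in medium containing 20 nM camptothecin, exposed to pin-transferred compounds, and grown at 37 °C for at least 48 hr. Viability was read as ATP luminescence.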
SW480 rerep = A quantitative high throughput screen for small molecules that induce DNA re-replication in SW480 colon adenocarcinoma cells; SW480 DNA re-replication, Hoechst DNA content imaging, 48 h; Potency, µM (doses to about 46.1 µM), without a hit: top-dose re-replication activation, most hits filed as activators; 340,000 compounds, 1.8% hits; AID 624297, 2012; also: potency is read from the fitted curve at half-maximal effect; % of control where 0% means no effect; nearly all actives have a fitted effect of over 55% in size
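SW480 cells exposed to compounds for 48 hr at 37 C, 5% CO2, then Hoechst-stained 40 min. Nuclear DNA content imaged by fluorescence scanning (405 nm excitation, 500-530 nm emission); re-replication scored as increased high-intensity nuclei.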
IL-1B inflam inh = qHTS for Inhibitors of Inflammasome Signaling: IL-1-beta AlphaLISA Primary Screen; activity change, % at 57.5 µM; THP-1 LPS/ATP IL-1B secretion, AlphaLISA, 16 h; stronger effect = lower value; AID 743279, 2014; 360,000 compounds, 4.7% hits; in the data active = activity change below about -50%; inconclusive = mostly about -30% to -49%; also: % is scaled to controls: 0 for no effect and ±100 for the full control effect
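THP-1 cells pretreated 1 hr with compounds (up to 57.5 uM final), then stimulated with LPS (250 ng/mL final) plus ATP (1.25 mM final); secreted IL-1B measured by AlphaLISA after 16 hr, decreased signal indicating inhibition.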
TDP1 cell noCPT = qHTS for Inhibitors of human tyrosyl-DNA phosphodiesterase 1 (TDP1): qHTS in cells in absence of CPT. DT40 Tdp1-/- hTDP1 cells, no CPT, ATP luminescence, 48 h. Potency, µM (series often up to 46.2 µM), inactives show at the top dose activity change, negative = growth inhibition, most hits filed as inhibitors. 420,000 compounds, 15% hits; also: potency is read from the fitted curve at half-maximal effect; % is scaled to controls: 0 for no effect and ±100 for the full control effect; nearly all actives have a fitted effect of over 55% in size
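Luminescent ATP content (CellTiter-Glo) served as the growth readout. Knockout chicken DT40 cells expressing human TDP1 were exposed to compounds without camptothecin for a minimum 48 hr at 37 °C.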
Active calls of the source: *; ? = inconclusive; nt = no result given; [ ] = another dose, or the depositor's remark. Unless noted, calls follow the shape of the dose curve; as a rule, active = well fitted curve in the direction sought with a large enough effect; inconclusive = small, poorly fitted or top-dose-only effect, or another doubt; inactive = no such curve, though single readings can be large; an effect the other way counts as inactive or inconclusive.

SMILES | MCF10A rereplic | Chronic BCR inh | DT40 TDP1 CPT | SW480 rerep | IL-1B inflam inh | TDP1 cell noCPT
CCCn1c(=O)c2sccc2n2c(CCCC(=O)NCCc3ccc(Cl)cc3)nnc12 | nt | nt | ? | nt | nt | 21µM*
COc1ccc(-c2nc3scc(CCNS(=O)(=O)c4ccc(F)cc4F)n3n2)cc1OC | nt | -13% | ? | nt | nt | 18µM*
Cc1ccc(C2CC2c2n[nH]c(=S)n2-c2cccc(Cl)c2)cc1 (configuration not stated) | 23µM* | -4% | ? | -5% | 31 | 23µM*
Cc1ccc2nc(N3CCCCCC3)c(CN(CC3CCCO3)C(=O)c3cncs3)cc2c1 (configuration not stated) | nt | nt | -6%[9.04 µM] | nt | nt | -23%
O=C(Nc1ccc(NS(=O)(=O)c2ccccc2)c(Cl)c1)c1ccccc1 | 27% | nt | -12% | 4% | 12 | -19%
COc1ccc(-c2nnc(CSc3nc4ccccc4c(=O)n3CC3CCCO3)o2)cc1OC (configuration not stated) | -20% | 4% | ? | -79% | 11 | 23µM*
O=C(C1CCN(S(=O)(=O)N2CCC3(CC2)OCCO3)CC1)N1CCc2ccccc2C1 | -4% | -24% | ? | -7% | 29 | 16µM*
C[C@H](NC(=O)c1ccccc1)C(=O)OCC(=O)Nc1sccc1C(N)=O | 0% | -2% | -4% | 8% | 20 | -11%
CSc1nc(C(=O)N2CCc3c(cnc(C)c3CNC(=O)c3ccc4c(c3)OCO4)C2)cs1 | nt | nt | 0.13µM* | nt | nt | 0.16µM*
COCC(=O)N1CCC2(CCCN(c3ccncc3)C2)CC1 | nt | nt | -4% | nt | nt | 3%
COc1ccc(C(=O)Nc2ccc3nc4n(c(=O)c3c2)CCCC4)cc1[N+](=O)[O-] | nt | -1% | nt | nt | nt | nt
Cc1cccc(NC(=O)Nc2nnc(N(C)Cc3ccccc3)s2)c1 | nt | nt | 15µM* | nt | nt | ?
CC(=O)Nc1ccc(OS(=O)(=O)c2cc(Cl)ccc2C)cc1 | 0% | -2% | 21µM* | -41% | 27 | 15µM*
CCOC(=O)C1=CCN(S(=O)(=O)c2ccc(F)cc2)C1c1ccc(F)cc1 (configuration not stated) | nt | nt | ? | nt | 28 | 15µM*
CCc1ccc(C2=NN(C(C)=O)C(c3ccco3)C2)cc1 (configuration not stated) | ? | ? | ? | 9% | -5 | 16µM*
O=c1cc(-c2ccsc2)oc2cc(-c3ccc4c(c3)OCO4)ccc12 | ? | 0% | 18µM* | 0% | 1 | ?
Cc1ccc(S(=O)(=O)N(C)c2ccc(C(=O)NCC(c3ccccc3)N3CCCC3)cc2)cc1 (configuration not stated) | nt | nt | ? | nt | -19 | 21µM*
O=C1N(c2ccccc2C(F)(F)F)O[C@@]1(c1ccccc1)C1CCCCC1 | 21µM* | 0% | 13µM* | ? | -16 | ?
CCC(=O)N1CCCC(C(=O)Nc2nc3ccccc3[nH]2)CC1 (configuration not stated) | nt | nt | -5% | nt | 18 | -4%
CCCCn1c(SCC(=O)NCc2ccccc2)nc2ccc(N3CCOCC3)cc2c1=O | 21% | 5% | -21% | 2% | -8 | 1.5µM*
O=C(/C=C/c1ccc(Cl)cc1Cl)Nc1ccc(CN2CCOCC2)cc1 | 8.2µM* | 2% | ? | ? | 0 | ?
O=C(Nc1ccc2c(c1)OCCO2)c1ccc(Br)s1 | ? | ? | ? | 107% | -76* | ?
O=C1CCOc2cc(OCc3ccccc3)ccc21 | 21% | ? | 7% | -1% | 0 | -9%
Cc1cc(C)c2c(N)c(S(=O)c3ccc(C(C)(C)C)cc3)sc2n1 (configuration not stated) | -6% | 0% | ? | 2% | -67* | ?
C[C@H](NC(=O)c1ccccc1)C(=O)OCC(=O)Nc1ccc(Cl)cn1 | nt | nt | -9% | nt | 14 | -26%
SMILES | MCF10A rereplic | Chronic BCR inh | DT40 TDP1 CPT | SW480 rerep | IL-1B inflam inh | TDP1 cell noCPT
Cc1ccn2c(=O)cc(COc3ccc(NC(=O)C(C)(C)C)cc3)nc2c1 | nt | nt | -29% | nt | nt | ?
Cc1ccc(SCC(=O)Nc2nnc(C(C)(C)C)s2)cc1 | ? | 0% | 15% | 0% | 19 | -27%
O=[N+]([O-])c1ccc(N/N=C/c2ccccc2)c(F)c1 | 5.8µM* | ? | -24% | ? | 14 | ?
Cc1c(C(=O)NCCN2C(=O)S/C(=C\c3cccnc3)C2=O)cccc1[N+](=O)[O-] | -1% | ? | -12% | -16% | -11 | ?
COc1ccc(C(=O)Nc2cccc(OC(=O)c3ccco3)c2)cc1 | 1% | ? | 6% | 15% | -4 | 2%
CCOc1ccc(NC(=O)CN(C)C(=O)c2cc(C3CC3)nn2-c2ccccc2)cc1OCC | 6% | ? | ? | 1% | -3 | ?
C[C@H](CO)N1C[C@H](C)[C@@H](CN(C)C(=O)Nc2ccc3c(c2)OCO3)Oc2ccc(NC(=O)Nc3ccc4c(c3)OCO4)cc2C1=O | 9% | 3% | -25% | -15%[9.22 µM] | -9 | 0%
CCCNC(=O)C1(C)CCN(Cc2ccc(C)c3ccccc23)C1 (configuration not stated) | nt | nt | ? | nt | -7 | 23µM*
CC(O)CN(C)C (configuration not stated) | 3% | nt | 14% | 0% | nt | -9%
CCN(C)C1CN(Cc2cn(Cc3cc(C)cc(C)c3)nn2)S(=O)(=O)C1 (configuration not stated) | nt | nt | -1% | nt | -52* | -23%
CC(C)CCN1C(=O)c2ccccc2C1c1nnnn1C(C)C (configuration not stated) | nt | nt | ? | nt | 0 | ?
CCCCC1CCC(C(=O)N(C)CC(=O)Nc2cccc(OC)c2)CC1 (configuration not stated) | 14% | 3% | -7% | 11% | 24 | ?
COc1ccccc1NC(=O)C(=O)N/N=C/c1ccc([N+](=O)[O-])s1 | -6% | 8% | 12µM* | -16% | -11 | ?
COc1ccc(N2C3=C(CC4=C2CCCC4=O)C(=O)CCC3)cc1 | 2% | 7% | ? | 5% | -94* | ?
O=C(NC(NC1CCS(=O)(=O)C1)C(Cl)(Cl)Cl)c1cccc(Cl)c1 (configuration not stated) | 0% | 0% | -3% | 1% | 3 | -19%
Cc1cc(C)c2sc(N3CCN(C(=O)c4ccc(N(C)C)cc4)CC3)nc2c1 | nt | ? | ? | nt | nt | 15µM*

Compound activity: PubChem BioAssay, National Center for Advancing Translational Sciences (NCATS)
